Data from PubChem BioAssay (NCI).
The panel holds about 83,000 compounds, 20% with a hit somewhere; the sample as a whole holds those more often.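 Results are percent growth after 48 hours of single-concentration exposure. 100 means growth as in untreated cells, lower positive values show inhibition; negative values down to -100 show cell death.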 Values without a mark were called inactive. Active and inactive are the calls of the source. How the source made its calls: active means growth percent below 10; inactive means the rest.

What was measured:
Test in all cases: NCI-60 one-dose screen, 48 h (100 = growth as untreated, 0 = no growth, -100 = all killed)
Conditions in all cases: 10 µM unless noted
[1] = tested on: RPMI-8226 leukemia
[2] = tested on: OVCAR-8 ovarian
[3] = tested on: OVCAR-5 ovarian
[4] = tested on: OVCAR-4 ovarian
[5] = tested on: SK-OV-3 ovarian
[6] = tested on: IGROV1 ovarian
[7] = tested on: OVCAR-3 ovarian
[8] = tested on: HS 578T breast
[9] = tested on: NCI/ADR-RES ovarian

SMILES | growth [1] | growth [2] | growth [3] | growth [4] | growth [5] | growth [6] | growth [7] | growth [8] | growth [9]
CCC(=O)Nc1ccccc1C#C/C=C\C#Cc1ccccc1SC | 20.1% | 144% | 69.1% | 74.6% | 78.1% | -49.3% (active) | 65% | -34.3% (active) | 49.9%
Cc1ccc(S(=O)(=O)N2CCC(C(=O)Nc3ccc(F)cc3F)CC2)cc1 | 86.5% | 97.8% | 98% | 83.7% | 92.3% | -38.5% (active) | 91.6% | -32.4% (active) | 95.4%
COc1cc(NC(=O)CCl)ccc(=O)c1 | 85.4% | 87.6% | 93.2% | 75% | 73.9% | 58.1% | 61.1% | 72.2% | 92%
Cc1cc2c(C(C)C)c(O)c(O)c(C=NCCCCCCC(=O)O)c2c(O)c1-c1c(C)cc2c(C(C)C)c(O)c(O)c(C=NCCCCCCC(=O)O)c2c1O | 10.1% | 30.6% | 55.9% | 28.2% | 63.7% | 28.6% | 25.8% | 22.2% | 67.6%
Cc1cc(Cl)ccc1OC(C)C(=O)Nc1nnc(C2CC2)s1 (stereo not drawn) | 89.6% | 111% | 98.7% | 104% | 103% | -51.7% (active) | 110% | -24.6% (active) | 96.6%
COc1ccc(-n2c(C)cc(-c3ccccc3)c2C)cc1 | 14.9% | 51.6% | 63.8% | 38% | 83.2% | 72% | 75.5% | 74.1% | 40.2%
COc1ccc(/C(=N/O)c2cc(F)c(F)c(OC)c2F)cc1O | 22.1% | 17.7% | 52.1% | 58.6% | 17.3% | 50.6% | -2.69% (active) | 8.26% (active) | 17.4%
Cc1cc2c(C(C)C)c(O)c(O)c(C=NCCCCC(=O)O)c2c(O)c1-c1c(C)cc2c(C(C)C)c(O)c(O)c(C=NCCCCC(=O)O)c2c1O | 28.8% | 46.1% | 70.9% | 44.2% | 63.9% | 41.7% | 45.4% | 30.9% | 74.2%
Cc1ccc(Cn2c(-c3nonc3N)nc3ccccc32)cc1 | 91% | 88.3% | 81.2% | 87.1% | 80.4% | 67.2% | 71.8% | 72.9% | 49.2%
Cc1ccc(-c2csc3nc(C)c(CCCl)c(=O)n23)cc1 | 83.8% | 103% | 107% | 82.1% | 105% | 78.8% | 99.4% | 83% | 105%
O=C(CN1CCN(c2cc3c(cc2F)c(=O)c(C(=O)O)cn3C2CC2)CC1)Nc1ccc(C(=O)/C=C/c2ccccc2)cc1 | 2.45% (active) | 6.3% (active) | 82.6% | 86.4% | 93.6% | 42.9% | 54.9% | 51.9% | 93.5%
COc1cc(C2CC(c3c(C)[n+]([O-])c4ccccc4[n+]3[O-])=NN2)cc(OC)c1OC (stereo not drawn) | 102% | 109% | 100% | 104% | 103% | 16.2% | 98% | 103% | 101%
N=C(N)c1ccc(-c2ccc(-c3ccc(Cl)cc3)o2)nc1 | -62.4% (active) | -43.4% (active) | -83.8% (active) | -73.6% (active) | -96.7% (active) | -60.6% (active) | -98.3% (active) | -57.2% (active) | -69.7% (active)
COC(=O)CCCCN=Cc1c(O)c(O)c(C(C)C)c2cc(C)c(-c3c(C)cc4c(C(C)C)c(O)c(O)c(C=NCCCCC(=O)OC)c4c3O)c(O)c12 | 17.7% | 16.4% | 17.8% | 13.7% | 40.1% | 26.4% | 14.3% | 9.48% (active) | 52.8%
COC(=O)CCCCCN=Cc1c(O)c(O)c(C(C)C)c2cc(C)c(-c3c(C)cc4c(C(C)C)c(O)c(O)c(C=NCCCCCC(=O)OC)c4c3O)c(O)c12 | 16.6% | 11.4% | 11.3% | 15.5% | 24% | 25.6% | 15.9% | 19.9% | 61.8%
CC1CCc2c(sc(NC(=O)CSc3nnc4ccccn34)c2C(N)=O)C1 (stereo not drawn) | 119% | 109% | 99.7% | 114% | 131% | 33.8% | 104% |  | 118%
